A short description of assay [1]: qHTS assay to identify small molecule agonists of the estrogen receptor alpha (ER-alpha) signaling pathway in the presence of an antagonist - cell viability counter screen (AID 1259386). Further: series mostly up to about 92 µM; nearly all actives have a fitted effect of over 30% in size. The essentials: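 Read-out: CellTiter-Fluor fluorescence after 1hr reagent incubation, measured in the same wells as the luciferase readout. VM7Luc4E2 cells were exposed to 15 compound concentrations with 10.0nM ICI-182,780 for 22hr at 37C.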
In general terms: Quantitative high-throughput screening tests each substance at several concentrations.

Assay [2] has as its target Progesterone receptor (Homo sapiens) (UniProt P06401). In words: qHTS assay to identify small molecule agonists of the progesterone receptor (PR) signaling pathway (AID 1346784; calls by dose curve; further: nearly all actives have a fitted effect of over 30% in size). The essentials:
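Using charcoal-stripped serum (2%) to limit endogenous steroids, PR-UAS-bla HEK 293T cells received compounds for 16 hr at 37C after 6 hr plating; beta-lactamase FRET fluorescence was recorded following 2 hr substrate loading at room temperature.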

The nature of assay [3]: qHTS assay to identify small molecule antagonists of the TGF-beta/Smad signaling pathway - cell viability counter screen (AID 1346824). Further: nearly all actives have a fitted effect of over 50% in size. In short, it runs like this:
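Cytotoxicity counter-screen run in the same wells as the beta-lactamase Smad reporter read: CellTiter-Glo luminescence after 30 min at room temperature. HEK 293T SBE-bla cells had 5 hr compound exposure at 37 C with TGF-beta1 (0.25 ng/mL stock).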

Assay [4] is described as follows: qHTS assay to identify small molecule agonists of the TGF-beta/Smad signaling pathway - cell viability counter screen (AID 1346829). Further: top concentration of the series differs between compounds; nearly all actives have a fitted effect of over 45% in size. The essentials:
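Luminescence from CellTiter-Glo, read after a 30 min room-temperature incubation, gives cell viability of SBE-bla HEK 293T cells treated 5 hr with compounds at 37 C.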

A short description of assay [5]: qHTS assay to identify small molecule agonists of the TGF-beta/Smad signaling pathway (AID 1346859; active means well fitted activation curve with a large enough effect in the signal ratio in the repeat runs, not every such curve was filed as active; the % refers to the signal ratio; further: series mostly up to about 77 µM). In short, it runs like this:
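Stable Smad binding element-beta-lactamase HEK 293T cells; 5 hr compound exposure at 37 C under 5% CO2; 2 hr room-temperature substrate step; fluorescence excited at 405 nm, collected at 460 nm and 530 nm.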

The target of assay [6] is Thyrotropin-releasing hormone receptor (Homo sapiens) (UniProt P34981). As to the kind of experiment: qHTS assay to identify small molecule agonists of the thyrotropin-releasing hormone receptor (TRHR) signaling pathway (AID 1346891; calls by dose curve;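 further: HEK293 cells expressing TRHR with calcium dye readout; series mostly up to about 58 µM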). In short, it runs like this:
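In 1536-format, 1500 TRHR-Hek293 cells per well grew 18 h, took up calcium dye for 2 h at 37 °C, received compound, and were read kinetically; 15-point titrations, triplicates.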

Assay [7] in a line: Human pregnane X receptor (PXR) small molecule agonists, qHTS cell viability counter screen (AID 1346977). Further: nearly all actives have a fitted effect of over 50% in size. The essentials:
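Readout is CellTiter-Fluor fluorescence from PXR-Luc HepG2 cells. Plated cells rested 5hr, then were treated with compounds for 24hr at 37C and 5% CO2, with reagent present during the last hour.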

Assay [8] in a line: Caspase-3/7 induction in HepG2 cells by small molecules, qHTS assay (AID 1346978). Further: nearly all actives have a fitted effect of over 15% in size. In short, it runs like this:
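Caspase-3/7 induction was measured by Caspase-Glo 3/7 luminescence (30 min, room temperature) after a 17 hr compound exposure of wild-type HepG2 cells seeded at 2,000 per well and pre-incubated 5 hr.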

The nature of assay [9]: Caspase-3/7 induction in CHO-K1 cells by small molecules, qHTS cell viability counter screen (AID 1346979). Further: nearly all actives have a fitted effect of over 35% in size. In short, it runs like this: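 To flag cytotoxic compounds, treated CHO-K1 wild-type cells were given CellTiter-Fluor at 16hr and read fluorescently after 1hr at 37C; the caspase-3/7 luminescence was measured in these same wells.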
Assay [10] is described as follows: Caspase-3/7 induction in CHO-K1 cells by small molecules, qHTS assay (AID 1346980). Further: nearly all actives have a fitted effect of over 15% in size. In short, it runs like this: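 Luminescent Caspase-Glo 3/7 read (30min, room temperature) quantified apoptosis induction. Cells were wild-type CHO-K1, treated with compound for 17hr at 37 C and 5% CO2.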
A short description of assay [11]: Caspase-3/7 induction in HepG2 cells by small molecules, qHTS cell viability counter screen (AID 1346981). Further: series mostly up to about 92 µM; nearly all actives have a fitted effect of over 30% in size. In short, it runs like this:
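Fluorescence read-out of live-cell protease activity (CellTiter-Fluor) after 1 hr with reagent. This was measured in the same wells as the caspase-3/7 luminescence, on HepG2 cells exposed to DMSO-dissolved compounds for 16 hr at 37 C.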

The target in assay [12] is Nuclear receptor subfamily 1 group I member 2 (Homo sapiens) (UniProt O75469). As to the kind of experiment: Human pregnane X receptor (PXR) small molecule agonists, qHTS assay (AID 1346982). Further: nearly all actives have a fitted effect of over 35% in size. Further: potency means the concentration at half of the fitted maximal effect. In short, it runs like this:
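HepG2 PXR-Luc reporter line, 5% charcoal-stripped FBS; 5 hr pre-incubation, compound (DMSO) 24 hr at 37 C/5% CO2; ONE-Glo 30 min RT; luminescence read-out.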

In assay [13] the target is Nuclear receptor subfamily 1 group I member 2 (Rattus norvegicus) (UniProt Q9R1A7). In words: Rat pregnane X receptor (rPXR) activation by small molecules, qHTS assay (AID 1346983). Further: nearly all actives have a fitted effect of over 20% in size. The conditions noted are these: rPXR luciferase reporter cells, One-Glo luminescence, 24 h; max activation: hits give high values. In short, it runs like this: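 Luminescent readout (One-Glo luciferase, 30 min room temperature) followed 24 hr compound treatment at 37 C of rPXR cells plated 2,000 per well and preincubated 5hr; qHTS format with compounds delivered in DMSO.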
Nuclear receptor subfamily 1 group I member 2 (Rattus norvegicus), sequence (Q9R1A7 whole entry, looked up): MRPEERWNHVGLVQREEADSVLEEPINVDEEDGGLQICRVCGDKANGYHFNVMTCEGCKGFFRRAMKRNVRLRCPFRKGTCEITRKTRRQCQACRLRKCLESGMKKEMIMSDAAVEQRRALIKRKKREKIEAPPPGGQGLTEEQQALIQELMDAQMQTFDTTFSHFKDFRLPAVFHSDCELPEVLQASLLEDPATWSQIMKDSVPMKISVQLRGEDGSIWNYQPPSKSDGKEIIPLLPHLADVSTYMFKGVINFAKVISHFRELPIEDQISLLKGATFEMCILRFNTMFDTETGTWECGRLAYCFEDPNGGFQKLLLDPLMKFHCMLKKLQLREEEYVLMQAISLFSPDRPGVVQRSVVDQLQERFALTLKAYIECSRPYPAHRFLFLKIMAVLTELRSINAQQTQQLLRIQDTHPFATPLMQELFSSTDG

Assay [14] deals with Nuclear receptor subfamily 1 group I member 2 (Homo sapiens) (UniProt O75469). In words: CYP3A4 induction through human pregnane X receptor (PXR) by small molecules, qHTS assay (AID 1346984). Further: nearly all actives have a fitted effect of over 40% in size. In short, it runs like this:
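HepG2-derived DPX-2 line carrying PXR plus a CYP3A4-promoter luciferase reporter; cells plated 5 hr, compound-exposed 24 hr at 37C. CYP3A4 activity probed with 3uM (final) Luciferin-IPA for 3hr, then luciferase read after One-Glo.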

Assay [15] addresses Acetylcholinesterase (Homo sapiens) (UniProt P22303). As to the kind of experiment: Acetylcholinesterase (AChE) small molecule antagonists: colormetric cell-based qHTS assay (AID 1347395; calls by dose curve; further: nearly all actives have a fitted effect of over 30% in size; further: potency means the concentration at half of the fitted maximal effect). The essentials:
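Neuroblastoma line SH-SY5Y supplied the enzyme; cells were preincubated with compound for 30 min at 37 C and 5% CO2. Acetylthiocholine with DTNB was then added for 90 min at 37 C, and thiocholine was measured by colour.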

Assay [16] addresses Progesterone receptor (Homo sapiens) (UniProt P06401). In words: qHTS assay to identify small molecule antagonists of the progesterone receptor (PR) signaling pathway (AID 1346795; active means well fitted inhibition curve with a large enough effect in the signal ratio in the repeat runs, not every such curve was filed as active; the % refers to the signal ratio). The essentials:
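Inhibition of R5020-induced (1 nM final) beta-lactamase reporter signal in PR-UAS-bla HEK293T cells was scored by FRET fluorescence after overnight (16 hr) compound treatment.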

Assay [17] can be described thus: qHTS assay to identify small molecule antagonists of the progesterone receptor (PR) signaling pathway - cell viability counter screen (AID 1346798). Further: series mostly up to about 92 µM; nearly all actives have a fitted effect of over 50% in size. In short, it runs like this: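 ATP content as viability readout: CellTiter-Glo luminescence, 30 min room temperature, in PR-UAS-bla HEK293T cells after 16 hr compound/R5020 treatment at 37C and 5% CO2.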
A short description of assay [18]: qHTS assay to identify small molecule agonists of the progesterone receptor (PR) signaling pathway - cell viability counter screen (AID 1346799; calls by dose curve; further: nearly all actives have a fitted effect of over 45% in size). In short, it runs like this: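 Cytotoxicity in PR-bla HEK293T cells: 16 h compound, 37C; CellTiter-Glo added post-FRET read; luminescence after 30 min RT.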
Assay [19] concerns the target Thyrotropin-releasing hormone receptor (Homo sapiens) (UniProt P34981). In words: qHTS assay to identify small molecule antagonists of the thyrotropin-releasing hormone receptor (TRHR) signaling pathway (AID 1346877; active means well fitted inhibition curve with a large enough effect in the repeat runs, not every such curve was filed as active; further: series mostly up to about 51 µM). In short, it runs like this: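 HEK293/TRHR cells, 18 h, 37 °C; Ca2+ dye 2 h; cpd 5 min RT; TRH 1 nM final; fluorescence read 3 min, 1 s intervals; 15 concs, triplicate.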

Assay [20] concerns the target Nuclear receptor subfamily 1 group I member 2 (Homo sapiens) (UniProt O75469). In words: Human pregnane X receptor (PXR) activation by small molecules, qHTS assay (AID 1346985). Further: nearly all actives have a fitted effect of over 40% in size. In short, it runs like this:
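DPX-2 cells (HepG2 co-transfected with a PXR response element and a CYP3A4-promoter luciferase construct) were seeded at 2,000 per well, rested 5 hr at 37C, then exposed to DMSO-dissolved compounds for 24 hr. Activation was read as luciferase luminescence.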

Potency, outcome and max activation data for eleven compounds are collected here from PubChem BioAssay (Tox21).

A number with no mark means an inactive call. Inconclusive results are not listed. Activity calls are given as the source filed them. Unless noted, the call rests on the fitted dose curve; in most records, active means well fitted curve in the direction sought with a large enough effect in the repeat runs; inconclusive means weak or mixed curves; inactive means no such curve, though single readings can be large; an effect the other way counts as inactive or inconclusive.
On the % scale 0 is the no-effect control and ±100 the full control effect.

Thyrotropin-releasing hormone receptor (Homo sapiens), sequence (P34981 whole entry, looked up): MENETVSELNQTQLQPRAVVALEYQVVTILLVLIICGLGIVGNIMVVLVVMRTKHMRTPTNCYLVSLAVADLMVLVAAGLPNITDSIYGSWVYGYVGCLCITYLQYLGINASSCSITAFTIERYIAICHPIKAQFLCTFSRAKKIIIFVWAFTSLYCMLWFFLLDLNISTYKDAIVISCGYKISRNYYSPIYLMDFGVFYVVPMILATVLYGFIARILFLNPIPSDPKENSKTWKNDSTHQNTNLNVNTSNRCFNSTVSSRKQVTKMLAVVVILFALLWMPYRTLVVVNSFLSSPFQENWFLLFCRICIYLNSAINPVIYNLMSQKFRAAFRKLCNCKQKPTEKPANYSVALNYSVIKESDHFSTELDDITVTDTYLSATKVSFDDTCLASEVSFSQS
Nuclear receptor subfamily 1 group I member 2 (Homo sapiens), sequence (O75469 whole entry, looked up): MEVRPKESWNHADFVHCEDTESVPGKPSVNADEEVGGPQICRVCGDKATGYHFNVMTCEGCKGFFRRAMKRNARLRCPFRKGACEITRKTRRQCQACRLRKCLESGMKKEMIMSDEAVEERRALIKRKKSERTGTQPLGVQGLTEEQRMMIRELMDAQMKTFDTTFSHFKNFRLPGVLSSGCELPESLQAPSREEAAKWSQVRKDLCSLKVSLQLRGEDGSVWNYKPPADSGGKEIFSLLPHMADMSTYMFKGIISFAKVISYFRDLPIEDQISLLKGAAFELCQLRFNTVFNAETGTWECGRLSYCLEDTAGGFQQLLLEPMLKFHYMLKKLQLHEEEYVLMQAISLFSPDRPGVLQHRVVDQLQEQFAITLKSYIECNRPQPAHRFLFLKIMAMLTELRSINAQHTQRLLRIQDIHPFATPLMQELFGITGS
Acetylcholinesterase (Homo sapiens), sequence (P22303 whole entry, looked up): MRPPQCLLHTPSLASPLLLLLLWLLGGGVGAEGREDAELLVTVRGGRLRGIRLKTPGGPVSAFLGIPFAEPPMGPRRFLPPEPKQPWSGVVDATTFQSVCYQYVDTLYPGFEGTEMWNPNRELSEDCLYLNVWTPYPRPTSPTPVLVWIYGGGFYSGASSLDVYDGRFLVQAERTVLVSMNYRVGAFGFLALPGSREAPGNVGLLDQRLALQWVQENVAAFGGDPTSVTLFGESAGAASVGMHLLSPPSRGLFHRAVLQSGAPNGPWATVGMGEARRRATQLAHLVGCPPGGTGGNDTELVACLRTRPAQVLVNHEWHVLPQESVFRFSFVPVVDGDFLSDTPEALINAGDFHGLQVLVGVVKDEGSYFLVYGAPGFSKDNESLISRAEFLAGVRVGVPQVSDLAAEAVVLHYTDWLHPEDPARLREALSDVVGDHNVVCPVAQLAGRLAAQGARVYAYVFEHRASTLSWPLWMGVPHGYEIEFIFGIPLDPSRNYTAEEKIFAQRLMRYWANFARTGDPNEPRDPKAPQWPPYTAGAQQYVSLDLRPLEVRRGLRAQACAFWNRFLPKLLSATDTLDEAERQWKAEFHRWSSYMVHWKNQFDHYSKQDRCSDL
Progesterone receptor (Homo sapiens), sequence (P06401 whole entry, looked up): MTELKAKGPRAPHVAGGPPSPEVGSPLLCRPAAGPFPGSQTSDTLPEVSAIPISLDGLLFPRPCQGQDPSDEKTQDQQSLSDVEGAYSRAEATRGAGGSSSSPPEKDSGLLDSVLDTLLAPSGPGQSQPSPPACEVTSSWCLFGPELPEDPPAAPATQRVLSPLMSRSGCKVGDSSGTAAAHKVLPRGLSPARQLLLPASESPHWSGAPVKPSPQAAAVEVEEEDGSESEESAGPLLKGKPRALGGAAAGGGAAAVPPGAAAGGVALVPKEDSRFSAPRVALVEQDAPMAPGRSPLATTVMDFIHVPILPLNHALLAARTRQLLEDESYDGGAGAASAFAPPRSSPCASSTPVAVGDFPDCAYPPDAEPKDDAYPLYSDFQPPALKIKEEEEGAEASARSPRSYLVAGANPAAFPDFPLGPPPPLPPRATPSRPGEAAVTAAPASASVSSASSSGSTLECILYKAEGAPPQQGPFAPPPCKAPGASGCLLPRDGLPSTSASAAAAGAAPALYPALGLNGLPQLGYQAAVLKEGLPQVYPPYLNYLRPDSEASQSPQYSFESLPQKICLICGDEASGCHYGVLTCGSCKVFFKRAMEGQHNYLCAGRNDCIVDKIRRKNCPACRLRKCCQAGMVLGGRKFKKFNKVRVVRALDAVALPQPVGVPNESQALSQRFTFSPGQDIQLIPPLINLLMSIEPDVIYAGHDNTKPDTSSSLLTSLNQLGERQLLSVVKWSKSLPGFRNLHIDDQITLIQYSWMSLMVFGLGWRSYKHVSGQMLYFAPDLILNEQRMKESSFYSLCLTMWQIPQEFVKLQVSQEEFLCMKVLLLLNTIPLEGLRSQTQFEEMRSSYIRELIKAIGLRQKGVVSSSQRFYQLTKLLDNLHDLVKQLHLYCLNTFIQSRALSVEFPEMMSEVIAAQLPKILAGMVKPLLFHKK

Regarding `Cc1ncc2n1-c1ccc(Cl)cc1C(c1ccccc1F)=NC2`, the Potency entry in assay [1], in assay [2], in assay [3], in [7], in assay [8] and in assay [9] was “inactive” in each case. Also, the Potency result in assay [10], in [11], in [14] and in assay [15] was “inactive” in each case. Moreover, the compound was called inactive in assay [4], in [5] and in [6]. Besides, the Potency in [12] was 33.5 µM (active). Moreover, the max activation in assay [13] was 11.3%.

As to `O=[N+]([O-])c1cccc2cccnc12`, the Potency entry in [1], in assay [16], in [17], in assay [18], in assay [3] and in [7] was “inactive” throughout. The Potency result in assay [8], in assay [9], in assay [10], in assay [11] and in assay [15] was “inactive” throughout. Besides, the compound was called inactive in [4], in assay [5], in assay [19] and in [6].

As for `Cc1nnc2n1-c1sc(CCC(=O)N3CCOCC3)cc1C(c1ccccc1Cl)=NC2`, the Potency result in assay [1], in assay [16], in [17], in assay [18], in assay [3] and in assay [7] was “inactive” in each case. In addition, the Potency result in [8], in assay [9], in assay [10], in assay [11], in assay [12] and in [15] was “inactive” throughout. Besides, in assay [4], the compound was called inactive.

As to `CCC#N`, the Potency entry in assay [1], in assay [16], in [17], in assay [18], in [3] and in assay [7] was “inactive” throughout. Moreover, the Potency result in assay [8], in assay [9], in assay [10], in assay [12] and in assay [15] was “inactive” in each case. In addition, the result in [4], in [5], in [19] and in [6] was inactive.

Take `O=NN1CCCCC1`: the Potency entry in assay [1], in assay [16], in assay [17], in assay [18], in assay [3] and in [7] was “inactive” each time. The Potency result in assay [8], in [9], in assay [10], in [11], in assay [12] and in [15] was “inactive” throughout. Besides, the outcome in assay [4], in [5], in assay [19] and in assay [6] was inactive.

In the case of `O=C(CCCN1CCC(n2c(=O)[nH]c3ccccc32)CC1)c1ccc(F)cc1`, the Potency result in assay [1], in assay [2], in [3], in assay [8], in assay [9] and in assay [10] was “inactive” in each case. The Potency entry in assay [11], in assay [14], in [20] and in assay [15] was “inactive” each time. Besides, the compound was classed as inactive in assay [5]. Further, in assay [13], the max activation was -1.58%.

For `CCOC(=O)CP(=O)(OCC)OCC`, the Potency result in assay [1], in assay [16], in assay [17], in assay [18], in [3] and in assay [7] was “inactive” each time. Moreover, the Potency result in [8], in assay [9], in assay [10], in assay [11] and in assay [15] was “inactive” in each case. For the same compound, the compound was classed as inactive in assay [4], in assay [5], in assay [19] and in [6].

In the case of `O=P(O)(Oc1ccccc1)Oc1ccccc1`, the Potency entry in assay [1], in [16], in [17], in assay [18], in assay [3] and in assay [7] was “inactive” throughout. In addition, the Potency result in [8], in assay [9], in [10], in assay [12] and in assay [15] was “inactive” in each case. For the same compound, the call in [4], in assay [5], in [19] and in assay [6] was inactive.

On to `C(CCOCC1CO1)COCC1CO1` (centres undefined), for which the Potency entry in assay [1], in [2], in assay [17], in assay [18], in assay [3] and in [7] was “inactive” in each case. The Potency entry in assay [8], in assay [9], in assay [10], in [12] and in [15] was “inactive” throughout. The compound was called inactive in assay [5], in [19] and in assay [6].

With `CCOP(=S)(OCC)Oc1cc(-c2ccccc2)on1`, the Potency result in assay [1], in assay [2], in assay [17], in [7], in assay [8] and in assay [9] was “inactive” each time. The Potency entry in assay [10] and in assay [11] was “inactive” throughout. Besides, the compound was called inactive in [4], in [5], in assay [19] and in [6]. The Potency was 24.3 µM (active) in [12] and 63.3 µM (active) in [15].

With `O=[N+]([O-])c1cccc(O)c1`, the Potency entry in [1], in [16], in assay [17], in [18], in assay [3] and in assay [7] was “inactive” throughout. Besides, the Potency result in assay [8], in assay [9], in assay [10], in assay [11] and in assay [15] was “inactive” throughout. For the same compound, the compound was classed as inactive in [4], in assay [5], in assay [19] and in assay [6].
